# IP6K1 inh – Primary qHTS assay for small molecule inhibitors of Inositol hexaphosphate kinase 1 (IP6K1); activity change, % (series mostly up to about 58 µM); Inositol hexakisphosphate kinase 1 (Homo sapiens), Q92551; 140,000 compounds, 0.81% hits; IP6K1 kinase, ADP-Glo luminescence, 2 h; hits give low values; AID 1645851, 2021; in the data active = activity change below about -25%
# Target sequence (Q92551 whole entry, looked up): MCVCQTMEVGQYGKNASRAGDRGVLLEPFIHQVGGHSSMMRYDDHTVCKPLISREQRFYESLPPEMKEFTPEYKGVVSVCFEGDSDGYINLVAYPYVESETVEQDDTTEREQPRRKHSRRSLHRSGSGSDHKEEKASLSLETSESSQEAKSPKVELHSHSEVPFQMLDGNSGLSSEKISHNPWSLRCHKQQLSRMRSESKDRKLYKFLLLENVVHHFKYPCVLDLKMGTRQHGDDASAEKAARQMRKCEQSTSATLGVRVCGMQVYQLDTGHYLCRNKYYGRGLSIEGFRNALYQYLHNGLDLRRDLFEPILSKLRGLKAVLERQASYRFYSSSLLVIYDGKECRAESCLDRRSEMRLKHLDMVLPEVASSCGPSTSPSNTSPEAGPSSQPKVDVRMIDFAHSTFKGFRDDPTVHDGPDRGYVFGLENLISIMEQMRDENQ
#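 ADP-Glo luminescence measures ADP made by human IP6K1 during a 2 h RT reaction with ATP/IP6 (mix at 1.3 mM/130 uM); top library doses 57.5 and 19.1 uM final.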
# SNCA expr inhib – Primary qHTS assay for inhibitors of alpha-synuclein gene (SNCA) expression. HEK-293 SNCA-luciferase knock-in, luminescence, 24 h. Potency, µM (top dose mostly 57.2 µM), actives largely listed as inhibitors. 140,000 compounds, 0.17% hits; note: nearly all actives have a fitted effect of over 45% in size
# KDM5B inh – Primary screen for KDM5B Histone Demethylases FDH-coupled qHTS. Lysine-specific demethylase 5B (Homo sapiens), Q9UGL1. KDM5B demethylase, FDH-coupled NADH fluorescence (FDH is formaldehyde dehydrogenase). Potency, µM (series often up to 57.7 µM), most hits filed as inhibitors. 220,000 compounds, 2.6% hits; note: nearly all actives have a fitted effect of over 70% in size
#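 Measured: NADH fluorescence change, 30 min, RT. System: KDM5BΔAP 200 nM final, H3K4me3 peptide, α-KG, Fe(II), ascorbate, NAD⁺ plus FDH, pH 7.5 HEPES. Compounds: titrated, 10 min pre-incubation with enzyme.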
# HEK293 viab – GF-AFC viability counterscreen for inhibitors of alpha-synuclein gene (SNCA) expression; HEK-293-SNCA-luc viability, GF-AFC fluorescence, 24 h; Potency, µM (series often up to 57.1 µM), actives largely listed as cytotoxic; 150,000 compounds, 0.12% hits; note: nearly all actives have a fitted effect of over 30% in size
#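 HEK-293-SNCA-luc cells (1500/well) plated 24 h, then exposed 24 h to a dilution series; GF-AFC added 30 min at 37C, fluorescence 405/540 nm; normalised to medium-only and DMSO wells, Hill fit.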
# IP6K1 inh cnf – Confirmatory qHTS assay for small molecule inhibitors of Inositol hexaphosphate kinase 1 (IP6K1). AID 1645852, 2021. Potency, µM (highest dose often 49 µM), actives largely listed as inhibitors. shares compounds with IP6K1 inh. recombinant IP6K1 kinase, ADP-Glo luminescence, 2 h. 1,200 compounds, 13% hits; note: nearly all actives have a fitted effect of over 65% in size
# Numbers stand for hits; n = inactive; u = inconclusive; x = not tested or not shown. In the library only some 2.9% were active in any assay of this set; here they are far more common. Unless noted, calls come from the whole dose curve; as a rule, active = well fitted curve in the direction sought with a large enough effect; inconclusive = small, poorly fitted or top-dose-only effect, or another doubt; inactive = no such curve, though single readings can be large; an effect the other way counts as inactive or inconclusive.
SMILES,IP6K1 inh,SNCA expr inhib,KDM5B inh,HEK293 viab,IP6K1 inh cnf
COc1ccc(CC(=O)N2CCN(c3nc4ncccc4o3)CC2)cc1,n,n,u,n,x
COc1ccc(NC(=O)c2c(NCc3ccc(N(C)C)cc3)sc3c2CCC3)cc1,-27,n,u,n,n
CC(=O)N1CCN(c2cc(-c3noc([C@@H]4CCCN4Cc4ccccc4C)n3)ccn2)CC1,n,u,20µM,u,x
Cc1oc2ccc(O)c(CN(C)Cc3ccccc3)c2c1C(=O)Nc1ccccc1,-28,n,n,n,n
Fc1ccccc1CNCc1ccc(-c2ccnc3[nH]ccc23)cc1,-42,x,x,n,u
Cc1ccc(CSc2ncc(Cl)c(C(=O)Oc3ccc(F)cc3)n2)cc1,-25,n,u,n,n
Cc1ccc(C(=O)Nc2cc3c(cc2C(=O)c2ccccc2)OCCO3)cc1,x,x,n,x,x
C=CCNC(=O)c1cnn2c1CN(C(=O)c1cccnc1)CC2,n,n,n,n,x
COc1ccc(-c2ccccc2NC(=O)C2CCCN(Cc3cnc(SC)nc3)C2)cc1 (centres undefined),n,n,n,n,x
O=C(NCCc1ccccc1)c1ccc2nc(N3CCCCC3)sc2c1,-31,n,n,n,n
CN1C(=O)[C@@H]2C[C@@H](CN2C(=O)NCc2ccccc2)Oc2ccccc21,n,n,n,n,x
Cn1c(=O)c2[nH]c(-c3ccc(S(=O)(=O)O)cc3)nc2n(C)c1=O,x,n,x,n,n
Cc1cc(=O)oc(C)c1C(=O)OCC(=O)NCC1CCCO1 (centres undefined),x,x,n,x,x
Cc1noc(C)c1-c1cnc(Nc2ccc(F)cc2)c2c1CCO2,n,n,u,n,x
Cc1cc(C)cc(NC(=O)CCCc2nc(-c3ccco3)no2)c1,-27,n,n,n,n
OCc1c[nH]c2ccccc12,-28,n,x,n,n
COc1ccc(-c2nc(C3CC3)nc3c2CCN(Cc2ccc(F)cc2)CC3)cc1,n,n,u,n,x
COc1ccccc1NC(=O)C1=C(C)Nc2nc3ccccc3n2C1c1cccc(Br)c1 (centres undefined),-26,n,u,n,n
CS(=O)(=O)N(C1CCOCC1)C1CN(C(=O)Cc2c[nH]c3ccccc23)C1,n,n,n,n,x
OCCn1cc(-c2cnc3nnn(Cc4ccc5ncccc5c4)c3n2)cn1,n,n,x,n,n
O=S(=O)(c1ccccc1)c1nc(-c2cccs2)oc1N1CCCCC1,-36,n,u,n,n
CCC(C(=O)NCc1ccccc1OC)n1nc(C)n2c(cc3sccc32)c1=O (centres undefined),-85,n,n,n,n
Cc1nc(C(C)C)ncc1C(=O)N1CCC2(CCCN(C)C2=O)C1 (centres undefined),n,n,n,n,x
CCOc1cc(C(=O)Nc2ccc(-c3nc4ncccc4o3)cc2C)cc(OCC)c1OCC,-26,n,n,n,n
CCc1ccccc1NC(=O)CN1C(=O)CCSc2ccc(S(=O)(=O)N3CCCC3)cc21,-31,n,n,n,n
SMILES,IP6K1 inh,SNCA expr inhib,KDM5B inh,HEK293 viab,IP6K1 inh cnf
COc1ccccc1CN1C[C@@H](F)[C@@H](OCc2nc3ccccc3o2)C1,n,n,n,n,x
O=C1NCC2(CCCN(C(=O)c3cn[nH]c3-n3cnnn3)C2)O1 (centres undefined),n,n,n,n,x
c1cc(OCCN2CCCCC2)cc(-c2n[nH]c3ccc(-c4ncn[nH]4)cc23)c1,-47,n,x,n,u
Cc1cc(C)c(CNC(=O)c2cc(-c3cccnc3)cc3c2OCCN3C)c(=O)[nH]1,-28,n,u,n,n
O=C(Cc1c[nH]c2ncc(-c3ccccc3C(F)(F)F)cc12)NCc1cccnc1,n,n,u,n,x
CCc1ccc(-n2c(=O)c3c4c(sc3n(Cc3ccc(F)cc3)c2=O)CCCC4)cc1,-28,n,n,n,n
CC(=O)c1cccc(NC(=O)c2cc(C)nc3c2c(C)nn3-c2cccc(Cl)c2C)c1,n,n,n,n,x
Cc1ccc(NC(=O)CSc2nnc3scc(-c4ccc(Cl)cc4)n23)cc1,n,n,n,n,x
NC(=O)Cc1c[nH]c2ncc(-c3ccc(Oc4ccccc4)cc3)cc12,-42,n,u,n,u
COc1ccc(-n2nc(C)cc2Nc2ccccc2C(=O)O)cc1,x,x,n,x,x
Cc1noc(C)c1-c1cc2cc(C(C)C)oc2c(-c2c(C)noc2C)n1,n,n,n,n,x
O=C(Nc1ccc2cc[nH]c2c1)C(=O)N1CCCC1,x,x,n,x,x
CCN1CCN(Cc2ccc(NC(=O)c3ccc(C)c(Oc4ncnc5[nH]c(C)cc45)c3)cc2C(F)(F)F)CC1,n,x,x,u,x
COc1cc2ncnc(Nc3cccc(I)c3)c2cc1OC,-33,x,x,n,12µM
Cc1[nH]c(/C=C2\C(=O)Nc3ccc(F)cc32)c(C)c1C(=O)NCCN1CCCC1,n,x,x,n,n
O=C(Oc1ccccc1F)c1nc(SCc2ccc(F)cc2)ncc1Cl,-38,n,n,n,n
CCCCN(CC)C(=O)Cn1c(=O)n(-c2ccc(OCC)cc2)c(=O)c2c3c(sc21)CCC3,-33,n,n,n,n
CC(C)CCN1CC2(CCCN(S(=O)(=O)N3CCOCC3)C2)CCC1=O (centres undefined),-33,n,n,n,n
COc1ccc(C(=O)Nc2ncc(-c3cccc(N(C)C)c3)c3c2OCC3)cc1,n,n,u,n,x
Cc1ccccc1N1CCN(C2CCCN(C/C=C/c3ccc(F)cc3)C2)CC1 (centres undefined),-27,n,n,n,n
CC(C)NC(=O)N[C@H]1C[C@H]2C(=O)NC[C@@H](CCC(=O)N3CCN(c4ccccc4)CC3)N2C1,n,n,u,n,x
CCC(C)NC(=O)Cc1csc2nc(C)c(-c3cc(C)n(-c4cc(Cl)ccc4C)n3)c(=O)n12 (centres undefined),n,n,u,u,x
Cn1nc(C(=O)NCC(=O)N2CCCCCNC(=O)CC2c2ccccc2)c2ccccc21 (centres undefined),n,n,28µM,n,x
Cc1cccc(Cc2c(C)nc3c(-c4ccccc4)c(C)[nH]n3c2=O)c1,-34,n,u,n,u
COc1ccc(CN2CCOc3nc(-c4cccc(NC(C)=O)c4)ncc3C2=O)cc1,n,n,u,n,x
CCOC(=O)c1cnc2ccc(-c3cncc(NS(=O)(=O)c4ccccc4)c3)cn12,n,x,x,n,u
O=C(NCC1CC1)c1cc(Br)cn2ccnc12,n,n,u,n,x

# Source: PubChem
